Results: PubChem BioAssay AID1376 (SRMLSC, 2008)
Screen size: about 220,000 compounds; about 530 (0.24%) were called active. The sample holds actives, similar compounds and a random draw of the others, so the mix is not that of the screen. Rule as the data show it: active = inhibition above about 13%; inconclusive = no clear call, values can overlap the other calls; inactive = below that. Results with a measured potency or affinity are listed apart.

target: Bifunctional protein GlmU (Mycobacterium tuberculosis (strain ATCC 25618 / H37Rv)) (UniProt P9WMN3); assay: inhibition of mycobacterial GlmU enzyme – biochemical, glucosamine-1-phosphate acetyltransferase (AID 1376);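 also: 0% = complete reaction with vehicle and 100% = reaction without substrate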; details: M. tuberculosis GlmU acetyltransferase enzyme assay; hits give high values;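 tested at 30 µM in the primary screen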
Sequence (P9WMN3 whole entry, looked up): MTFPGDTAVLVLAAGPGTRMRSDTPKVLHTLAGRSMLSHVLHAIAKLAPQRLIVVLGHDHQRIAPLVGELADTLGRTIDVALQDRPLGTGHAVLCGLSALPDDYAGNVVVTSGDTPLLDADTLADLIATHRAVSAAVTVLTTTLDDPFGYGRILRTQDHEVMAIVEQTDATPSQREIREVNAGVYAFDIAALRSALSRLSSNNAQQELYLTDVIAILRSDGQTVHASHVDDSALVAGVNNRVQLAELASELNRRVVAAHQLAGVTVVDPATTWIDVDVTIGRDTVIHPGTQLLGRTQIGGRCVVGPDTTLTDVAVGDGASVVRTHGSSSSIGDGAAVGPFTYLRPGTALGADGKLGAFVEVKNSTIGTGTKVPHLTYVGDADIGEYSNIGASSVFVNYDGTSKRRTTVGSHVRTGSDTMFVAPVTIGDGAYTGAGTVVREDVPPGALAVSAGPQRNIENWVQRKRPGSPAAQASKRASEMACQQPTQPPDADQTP

| Compound | inhibition |
| --- | --- |
| O=C(CN(Cc1ccccc1)C(=O)c1cc2c(s1)CCC2)NCc1cccs1 | 14.9% (active) |
| CCSc1nc2c(c(=O)[nH]c(=O)n2C)n1CC(O)COc1ccccc1 (configuration not stated) | -3.27% (inactive) |
| COc1cccc(NC(=O)CN(C)C(C)C(=O)Nc2cc([N+](=O)[O-])ccc2Cl)c1 (configuration not stated) | -8.73% (inactive) |
| Cc1ccc([N+](=O)[O-])cc1S(=O)(=O)Nc1ccccn1 | 12.5% (inactive) |
| O=C(Nc1ccon1)c1ccccc1F | -0.14% (inactive) |
| COc1ccc(C(C(=O)NC(C)(C)C)N(CC2CCCO2)C(=O)CCC(=O)Nc2cc(C)on2)cc1 (configuration not stated) | 16.9% (active) |
| C(=N\Nc1ncnc2ccccc12)/c1ccccc1 | 4.18% (inactive) |
| COc1ccc(C(=O)NC(Oc2ccccc2)C(Cl)(Cl)Cl)cc1 (configuration not stated) | 46.8% (active) |
| CCCCN(CC)Cc1ccc(CNC(=S)Nc2cccc(F)c2)o1 | -3.9% (inactive) |
| CCOC(=O)C1CCN(c2c(NCc3ccc(N(C)C)cc3)c(=O)c2=O)CC1 | 14.4% (active) |
| CC[n+]1c(/C=C/c2ccc(N(C)C)cc2)ccc2ccccc21 | 2.12% (inactive) |
| CC(CCc1ccccc1)NC(=O)c1ccccc1 (configuration not stated) | -2.82% (inactive) |
| Cc1sc(NC(=O)c2ccco2)nc1-c1ccc2c(c1)CC(C)N2C(=O)C1CC1 (configuration not stated) | 3.65% (inactive) |
| CCOC(=O)c1[nH]c2ccccc2c1NC(=O)c1ccc2c(c1)OCO2 | -1.52% (inactive) |
| Cc1cccc(C)c1-n1cccc1/C=C1\SC(=S)N(c2cccc(C(=O)O)c2)C1=O | -2.25% (inactive) |
| CS(=O)(=O)NNC(=O)c1sccc1OCc1ncc(C(F)(F)F)cc1Cl | -2.98% (inactive) |
| Cc1ccccc1CSc1nnc(-c2ccco2)n1Cc1ccco1 | 1.77% (inactive) |
| O=c1oc2cc(O)c(Cl)cc2c2ccccc12 | 2.71% (inactive) |
| COc1ccc(-c2c3c(=O)n(C)c(=O)n(C)c3cn2-c2ccc(O)cc2)cc1 | -0.66% (inactive) |
| CCc1ccc(C(=O)CN2CCSC2=N)cc1 | -4.03% (inactive) |
| COc1cccc(/C=N/n2c(-c3ccco3)nc3ccccc3c2=O)c1 | 12.8% (active) |

| Compound | inhibition |
| --- | --- |
| C/C(=N\NC(=O)c1nn(C)c(C)c1Br)c1cccc(NC(=O)c2ccc(F)cc2)c1 | -3.49% (inactive) |
| Cc1c(C(=O)O)sc2nc(CSc3nnc(-c4ccc(F)cc4)n3C)[nH]c(=O)c12 | -3.36% (inactive) |
| C/C(=N\N=C1\NC(=O)C(Cc2ccccc2)S1)c1ccccc1 (configuration not stated) | 2.56% (inactive) |
| CC1CN(C(=O)c2ccncc2)CC(C)O1 (configuration not stated) | 2.56% (inactive) |
| Cc1ccccc1OCC(O)Cn1c(Br)nc2c1c(=O)[nH]c(=O)n2C (configuration not stated) | 1.77% (inactive) |
| COc1ccc(NC2=C(Cl)C(=O)N(c3ccccc3)C2=O)c(OC)c1 | 4.46% (inactive) |
| Cc1oc2c(O)c(O)ccc2c(=O)c1-c1cnn(-c2ccccc2)c1 | 15% (active) |
| Clc1cccc(/C=N/Nc2ncnc3ccccc23)c1 | 14.7% (active) |
| CCCC(c1nnnn1CCc1ccccc1)N1CCN(C(=O)c2ccco2)CC1 (configuration not stated) | 5.26% (inactive) |
| O=C(/C=C/c1ccc2ccccc2n1)N1CCN(S(=O)(=O)c2ccccc2F)CC1 | -1.23% (inactive) |
| Cc1[nH]c(=O)[nH]c(=O)c1/C=N/NC(=O)CCNC(=O)OC(C)(C)C | -1.18% (inactive) |
| O=C(NCCc1c[nH]c2ccccc12)C(F)(F)F | -4.42% (inactive) |
| Cn1cccc1CC(=O)N/N=C/c1cccc([N+](=O)[O-])c1 | -5.88% (inactive) |
| Cc1coc(NC(=O)CSc2nc(-c3ccncc3)cc(C(F)(F)F)c2C#N)n1 | -2.15% (inactive) |
| NS(=O)(=O)c1ccc(CCNC(=O)CCCC2=NS(=O)(=O)c3ccccc3N2)cc1 | 2.45% (inactive) |
| NS(=O)(=O)c1cccc(NC(=O)CN2CCc3ccccc32)c1 | -0.92% (inactive) |
| CC(=O)CC(c1ccc([N+](=O)[O-])cc1)c1c(O)c2ccccc2oc1=O (configuration not stated) | 1.67% (inactive) |
| CSCC[C@H](NC(=O)OC(C)(C)C)C(=O)N/N=C/c1ccc2nccnc2c1 | -6.4% (inactive) |
| COc1ccc(F)cc1S(=O)(=O)Nc1ccc2c(c1)OCO2 | 14.9% (active) |
| Cn1cccc1/C=C1\SC(=S)N(NC(=O)c2ccccc2O)C1=O | 0.05% (inactive) |
| Cc1ccc(C(=O)NC(C)CCc2ccccc2)cc1[N+](=O)[O-] (configuration not stated) | 3.64% (inactive) |

| Compound | inhibition |
| --- | --- |
| Cn1c(O)c(C=NC2CC(C)(C)NC(C)(C)C2)c(=O)n(C)c1=O | 1.39% (inactive) |
| Cc1ccc(C)c(/C(O)=C2\C(=O)C(=O)N(CCCn3ccnc3)C2c2ccncc2)c1 (configuration not stated) | -3.1% (inactive) |
| CN(C)/C=C/C(=O)C(Cl)(Cl)Cl | -0.97% (inactive) |
| Cc1ccc(NC(=O)N2CCC(NC(=O)C(C)(C)C)CC2)cc1 | 2.86% (inactive) |
| CC(Sc1nnc2ccccn12)C(=O)Nc1ccc(Cl)cn1 (configuration not stated) | 8.91% (inactive) |
| O=C(Nc1ccncc1)C1CCCN(S(=O)(=O)c2cccc3cccnc23)C1 (configuration not stated) | -3.59% (inactive) |
| O=c1c2ccccc2nc(N2CCCC2)n1-c1ccc(Cl)cc1 | 3.51% (inactive) |
| CC[N+](CC)(CC)CCCOC(=O)C(O)(c1ccccc1)C1CCCCC1 (configuration not stated) | -1.3% (inactive) |
| Nc1ccccc1NC1=CC(=O)CC(c2ccccc2)C1 (configuration not stated) | 2.07% (inactive) |
| CCC(C)C1=CC(=Nc2c(C)n(C)n(-c3ccccc3)c2=O)C=C(C(C)CC)C1=O (configuration not stated) | -5.03% (inactive) |
| O=C(Nc1cccc(N2CCCC2)c1)c1cccs1 | -6.15% (inactive) |
| COC(=O)CCN(C(=O)c1cc([N+](=O)[O-])cc([N+](=O)[O-])c1)c1ccccn1 | 9.11% (inactive) |
| CCn1c(SCC(=O)OCC(=O)N2c3ccccc3NC(=O)C2(C)C)nnc1-c1ccco1 | 3.17% (inactive) |
| O=C(Nc1ccc(Cl)cc1)Nc1ccccc1C(=O)O | -1.73% (inactive) |
| Cc1ccc(N2CC(C(=O)NCCC(C)C)CC2=O)cc1 (configuration not stated) | 1.29% (inactive) |
| Cc1ccc(C(=O)O)cc1-c1ccc(C=C2C(=O)c3ccccc3C2=O)o1 | 11.7% (inactive) |
| COC(=O)c1ccc(/C=N/N2CCN(Cc3ccc(C)cc3C)CC2)cc1 | 0.99% (inactive) |
| Cc1cc(C)cc(NC(=S)NC(=O)CCN2C(=O)c3ccccc3C2=O)c1 | 13.3% (active) |
| N=C1/C(=C\c2ccc(-c3cccc(Cl)c3)o2)C(=O)N=C2SC=C(c3ccccc3)N12 | -2.27% (inactive) |
| O=C(Nc1cccc(S(=O)(=O)N2CCOCC2)c1)c1ccc(Cl)c([N+](=O)[O-])c1 | -7.13% (inactive) |
